Rows were chosen to be rich in hits. Some 3.2% of all compounds tested hit in one or more screens of this group.
Tau fibril ThT – qHTS for Inhibitors of Tau Fibril Formation, Thioflavin T Binding. Microtubule-associated protein tau (Homo sapiens), P10636. recombinant tau K18 P301L, heparin-induced fibrillization, ThT fluorescence. Potency, µM (doses to about 57.4 µM), without a hit: at the top dose activity, negative = inhibition, actives largely listed as inhibitors. actives 2.1% (n = 270,000); note: nearly all actives have a fitted effect of over 55% in size
Target sequence (P10636 561-689 P618L limits assumed): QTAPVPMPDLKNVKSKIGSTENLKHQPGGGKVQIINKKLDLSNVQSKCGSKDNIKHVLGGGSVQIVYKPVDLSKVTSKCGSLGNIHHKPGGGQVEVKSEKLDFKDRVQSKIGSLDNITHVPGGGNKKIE
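Tau K18 P301L fragment (15 uM unlabeled plus 0.24 uM Alexa 594-labeled) in 100 mM sodium acetate pH 7 with compound, fibrillization induced by 20 uM heparin for 6 hr at 37 C. Thioflavin T (30 uM) added, fluorescence read after 1 hr (ex 450, em 510 nm).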
Tau FP inhib – qHTS for Inhibitors of Tau Fibril Formation, Fluorescence Polarization; Microtubule-associated protein tau (Homo sapiens), P10636; K18 P301L tau heparin fibrillization, Alexa594 FP, 6 h; Potency, µM (highest dose often 57.7 µM), without a hit: at the top dose activity, negative = inhibition, usual class: inhibitors; actives 0.39% (n = 280,000); note: nearly all actives have a fitted effect of over 55% in size
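Compound effects on tau fibrillization are measured by Alexa 594 fluorescence polarization (ex 555, em 632 nm). K18 P301L tau is used at 15 uM with 0.24 uM labeled tracer, and 20 uM heparin induces aggregation over 6 hr at 37 C.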
TRb-SRC2 inh – qHTS for Inhibitors of the Interaction of Thyroid Hormone Receptor and Steroid Receptor Coregulator 2; Thyroid hormone receptor beta (Homo sapiens), P10828; Potency, µM (titrated, usually from 106 µM), for inactives: at the top dose activity change, negative = inhibition, most hits filed as inhibitors; TRbeta-SRC2 peptide binding, fluorescence polarization; receptor liganded with 1 µM T3; actives 0.065% (n = 280,000);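 note: plate controls were bound peptide for no effect and peptide without receptor for full effect; nearly all actives have a fitted effect of over 50% in size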
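TRb LBD 0.6 uM + Texas Red SRC2 peptide 20 nM, 1 uM T3, Tris buffer w/ 5% DMSO; compound pinned, 5 h RT; FP read ex 555/em 632; normalized to unbound and bound controls.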
Tau fluor cs – Counterscreen qHTS for Inhibitors of Tau Fibril Formation, Fluorescence Polarization; tau K18 P301L (four-repeat tau fragment) Alexa594 fluorescence, heparin fibrillization; Potency, µM (doses to about 57.7 µM), for inactives: top-dose activity change, negative = decrease; actives 0.93% (n = 280,000); note: nearly all actives have a fitted effect of over 55% in size
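Human K18 P301L tau (15 uM unlabeled plus 0.24 uM Alexa 594-labeled, final) in 100 mM sodium acetate pH 7 was mixed with compound and 20 uM heparin and incubated 6 hr at 37 C.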
TR SRC2 fluor cs – Total Fluorescence Counterscreen for Inhibitors of the Interaction of Thyroid Hormone Receptor and Steroid Receptor Coregulator 2; TRb/SRC2 Texas Red total fluorescence interference; actives 0.29% (n = 280,000); AID 1479, 2009; Potency, µM (doses to about 106 µM), inactives show at the highest dose fluorescence change, negative = quenching; active = well fitted curve in either direction with a large enough effect; inconclusive = small, poorly fitted or top-dose-only effect
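Human TRb ligand-binding domain at 0.6 uM with 20 nM Texas Red SRC2 peptide in Tris buffer containing 1 uM T3 and 5% DMSO, incubated with compound 5 h at ambient temperature. Total fluorescence (555/632 nm) calculated as parallel + 2 × perpendicular.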
RGS12 GoLoco inh – qHTS Assay for Inhibitors of RGS12 GoLoco Motif Activity (Red Fluorophore) | Guanine nucleotide-binding protein G(i) subunit alpha-1 (Homo sapiens), P63096 | Gai1:RGS12 GoLoco peptide FP, rhodamine, 10 min | Potency, µM (titrated, usually from 61.6 µM), inactives show at the top dose activity, negative = inhibition, hits mostly inhibitors | actives 0.44% (n = 230,000) | AID 880, 2007; active = well fitted inhibition curve with a large enough effect, not every such curve was filed as active; inactive = no such curve, though single readings can be large or run the other way; note: nearly all actives have a fitted effect of over 30% in size
Target sequence (P63096 whole entry, looked up): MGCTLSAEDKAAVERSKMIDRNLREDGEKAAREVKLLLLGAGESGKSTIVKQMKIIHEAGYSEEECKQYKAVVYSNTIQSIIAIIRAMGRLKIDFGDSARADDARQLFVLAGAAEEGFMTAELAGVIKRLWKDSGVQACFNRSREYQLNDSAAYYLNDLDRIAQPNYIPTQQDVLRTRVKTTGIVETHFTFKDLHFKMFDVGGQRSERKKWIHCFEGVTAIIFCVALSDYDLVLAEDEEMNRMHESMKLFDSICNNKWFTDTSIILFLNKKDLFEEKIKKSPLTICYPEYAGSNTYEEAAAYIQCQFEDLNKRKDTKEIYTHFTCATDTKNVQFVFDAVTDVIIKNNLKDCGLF
Active calls of the source: *; ? = inconclusive; · = no result shown; [ ] = dose if it differs, or a comment. Unless noted, calls come from the whole dose curve; as a rule, active = well fitted curve in the direction sought with a large enough effect; inconclusive = small, poorly fitted or top-dose-only effect, or another doubt; inactive = no such curve, though single readings can be large; an effect the other way counts as inactive or inconclusive. Unless noted, % is set by controls: 0 for no effect and ±100 for the full control effect; potency is the fitted concentration of half-maximal effect.

SMILES	Tau fibril ThT	Tau FP inhib	TRb-SRC2 inh	Tau fluor cs	TR SRC2 fluor cs	RGS12 GoLoco inh
CC(C)CCOc1ccc(N)cc1	·	·	-1.5%	·	-1.2%	·
O=C(N/N=C/c1ccc(N2CCOCC2)s1)c1ccccc1Br	?	2.7%	-1.4%	-12.0%	-1.1%	16.7%
CCCN1C(=O)/C(=C/c2nc3ccccc3c(=O)[nH]2)c2cc(C)ccc21	14.1µM*	-0.1%	-1.1%	20µM*[quencher]	-1.6%	-7.7%
COC(=O)C1=C(C(=O)OC)[C@@H]2N(C)c3ccccc3[C@@]23C[C@@H](C(=O)OC)N(S(=O)(=O)c2c(C)noc2C)C3=N1	0.2%[11.5 µM]	-2.1%[11.6 µM]	6.4%[11.2 µM]	-6.0%[11.6 µM]	-0.2%[11.2 µM]	1.9%[14.2 µM]
COC(=O)C1=C(C(=O)OC)SC2(S1)C(C(=O)OC)=C(C(=O)OC)SC1=C2c2cccc(C)c2NC1(C)C	14.1µM*	?	2.0%	?	-8.4%	-3.5%
N#CCCCS(=O)(=O)c1nnnn1-c1ccc(Br)cc1	-4.7%	-3.8%	1.2%	-1.7%	-1.1%	-0.5%
Nc1[nH]n2c(=O)c3c(nc2c1N=Nc1ccc(Cl)cc1)CCCC3	1.41µM*	-1.8%	4.0%	-9.2%	0.1%	3.3%
CCOC(=O)c1ccc(NC(=O)c2cccc(S(=O)(=O)N3c4ccccc4CC3C)c2)s1 (stereo not drawn)	-6.0%	8.91µM*	4.0%	?	-1.3%	30.2%
CCn1c(C)c(C(C)=O)c(N2CCN(C(c3ccccc3)c3ccccc3)CC2)nc1=S	4.2%	5.3%	7.6%	2.6%	2.7%	13.3%
Cc1ccc(C)c2nc3sc(C(=O)N4CCOCC4)c(N)c3cc12	-3.9%	-7.5%[2.34 µM]	2.0%	-5.8%[2.34 µM]	-5.7%	9.8%
O=c1c2c(-c3ccc(Cl)cc3)csc2ncn1/N=C/c1cccc([N+](=O)[O-])c1O	15.8µM*	1.1%	7.8%	-10.6%	-3.4%	11.5%
O=C(NC1=C(Nc2ccc(Cl)cc2)C(=O)c2ccccc2C1=O)c1ccccc1	17.8µM*	-12.8%	-11.1%	?	19.4%	-10.9%
O=c1oc(-c2cccs2)nc2ccccc12	-4.0%	5.4%	4.6%	5.0%	-1.9%	2.2%
O=C1C(c2[nH]c3ccc(S(=O)(=O)O)cc3c2O)=Nc2ccc(S(=O)(=O)O)cc21	8.91µM*	?	-11.0%	-22.2%	?	-32.9%
Nc1ccc2nc(-c3ccccc3)sc2c1	?	12.4%	-18.0%	-29.4%	-4.3%	-1.3%
O=C(Nc1ccc(F)cc1Cl)c1cnc(N2CCOCC2)c2ccccc12	-0.6%	3.0%	-21.2%	-3.3%	11.2µM*[quencher]	·
COc1ccc2occ(C(=O)c3ccccc3)c2c1	-4.0%	-1.8%	0.7%	-1.6%	-6.1%	-3.6%
COc1cc2[nH]c(=O)n(CCCC(=O)NCc3ccccc3Cl)c(=O)c2cc1OC	-3.3%	-5.4%	0.8%	0.7%	-1.3%	·
O=C1CC(SC(=NCc2ccc3c(c2)OCO3)Nc2ccccc2)C(=O)N1 (stereo not drawn)	-16.5%	?	-7.5%	-27.5%	-2.2%	2.6%
CC(/C=C\C=C\c1ccccc1)=N\NC(=O)c1cncc(Br)c1	10µM*	3.1%	3.0%	-13.7%	0.3%	29.0%
CN(C)c1ccc(/C=N/NC(=O)c2cnc3ccccc3c2)cc1	0.631µM*	-1.5%	-1.3%	-21.7%	3.0%	7.6%
O=C(O)C/C(=C\c1ccc(N2CCOCC2)c([N+](=O)[O-])c1)c1nc2ccccc2s1	14.1µM*	-2.5%	-0.6%	-13.0%	-4.1%	13.4%
C[C@H](NC(=O)Cc1cc(F)cc(F)c1)C(=O)N[C@@H](C(=O)OC(C)(C)C)c1ccccc1	·	·	-6.0%	·	-6.7%	·
Cc1ccc(NC(=O)CCn2cnc3ccccc3c2=O)cc1Cl	1.1%	-11.2%	2.9%	-0.1%	-0.2%	1.5%
CCN1C(=O)C2(c3ccccc31)c1c(oc3ccccc3c1=O)C(=O)N2CCOC (stereo not drawn)	-5.1%	0.0%	-0.5%	-3.4%	4.3%	·
SMILES	Tau fibril ThT	Tau FP inhib	TRb-SRC2 inh	Tau fluor cs	TR SRC2 fluor cs	RGS12 GoLoco inh
COc1ccc(Nc2nc3ccc(C)cc3nc2-n2nc(C)cc2C)cc1Cl	-10.3%	?	4.5%	14.1µM*[quencher]	1.8%	·
O=[N+]([O-])c1ccc2nc(-c3ccc(Cl)cc3)[nH]c2c1	?	7.6%	-6.2%	?	1.0%	2.2%
COc1ccc2c(c1OC)C(Cc1ccccc1)N1CCc3cc4c(cc3C1=C2)OCO4 (stereo not drawn)	15.8µM*	-10.7%	3.6%	?	0.2%	22.0%
CC1(OC(=O)c2ccc(Cl)nc2)C(=O)C=C2C=C(c3ccsc3)OC=C2C1=O (stereo not drawn)	?	-3.7%	5.0%	-16.2%	1.0%	36.8%
O=C(Cn1ncc2c3ccccc3n(Cc3cccc(Cl)c3)c2c1=O)NC1CCCCCC1	-16.5%	2.6%	-0.4%	-10.3%	1.4%	·
Cc1cc2cc(CNC(=O)c3ccc(S(=O)(=O)N4CCOCC4)cc3)ccc2n1C	?	?	39.8µM*	-5.1%	44.7µM*[fluorescent]	-101.6%
Nc1[nH]n2c(=O)c3c(nc2c1N=Nc1ccccc1)CCCC3	4.47µM*	0.9%	5.6%	?	-3.0%	0.2%
COc1c(C)cccc1C(=O)NC(=S)Nc1cccc2nsnc12	25.1µM*	?	3.1%	-27.2%	-0.2%	26.1%
Cc1cccc(N2CCC(N3CCN(C4CCCCC4)C(CCO)C3)CC2)c1C (stereo not drawn)	10µM*	-56.8%	-4.8%	-39.0%	-14.6%	10.9%
Cc1[nH]c2ccccc2c1N=Nc1ccc(F)cc1	12.6µM*	-1.6%	-1.5%	14.1µM*[quencher]	0.1%	-10.5%
COc1ccccc1NC(=O)c1ccc(N)cc1	-11.8%	1.5%	9.6%	2.3%	2.0%	19.7%
OC[C@@H]1[C@@H](c2ccccc2)C(c2ccc(F)cc2)=NN1c1ccccc1	?	?	11.4%	10µM*[quencher]	1.0%	-26.5%[88.7 µM]
COc1ccc2nc(/C(C#N)=C\c3ccc(Oc4ccc([N+](=O)[O-])cn4)cc3)[nH]c2c1	5.01µM*	-13.2%	1.3%	?	-4.7%	130.4%
NNC(=O)c1sc(-c2ccccc2)cc1N	?	13.0%	-2.0%	-20.2%	0.0%	10.1%
